The panel holds about 83,000 compounds, 20% with a hit somewhere; the sample as a whole holds those more often.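 Each cell line was grown in a 96-well plate and treated with one concentration of compound for 48 hours. Values below 10 were considered active.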 Values without a mark were called inactive. The source made the active and inactive calls.

The first test has as its system MCF7 breast. The experiment in a line: NCI-60 one-dose screen, 48 h (100 = growth as untreated, 0 = no growth, -100 = all killed). The settings on record: 10 µM unless noted.
In the case of `CC[C@H](C)[C@@H]1NC(=O)[C@H](Cc2ccc(O)cc2)N(C)C(=O)[C@H](Cc2ccccc2)NC(=O)CN(C)C(=O)[C@@H]2CCCN2C(=O)[C@@H](Cc2ccccc2)N(C)C(=O)[C@H](CC(C)C)NC1=O`, the growth was -25% (active).

For `NC(=O)c1cccc(-c2cc(C(N)=O)ccc2Cl)c1`, the growth was 23.5%.

With `N#C/C(=C\c1ccc(Br)cc1)n1nnc2cccc(F)c21`, the growth was 12.6%.

Consider `CN1CCN(C(=O)OCc2nc3c(N4CCOCC4)nc(-c4ccccc4)nc3n2C)CC1`, for which the growth is -64.3% (active).

The test system of the next test is HCT-116 colon. The test is described as above. The settings on record: 10 µM unless noted.
With `C=C(C)[C@@H]1CC[C@]2(C=O)CC[C@]3(C)[C@H](CC[C@@H]4[C@@]5(C)CCCNC(C)(C)[C@@H]5CC[C@]43C)[C@@H]12`, the growth was 25.4%.

As to `COc1cc(OC)cc(C2C3=C(COC3=O)Nc3cc(OC)ccc32)c1` (configuration not stated), the growth is 1.55% (active).

As to `CN1CCN(C(=O)[C@]2(C)CC[C@]3(C)CC[C@]4(C)C(=CC(=O)[C@@H]5[C@@]6(C)CCC(=O)NC(C)(C)[C@@H]6CC[C@]54C)[C@@H]3C2)CC1`, the growth is 93.1%.

Turning to `COc1cc(C2CC(c3cccc(Nc4ccncc4)c3)=NN2c2cc(Cl)cc(Cl)c2)cc(OC)c1OC` (configuration not stated), the growth is 87.3%.

As to `COc1ccc(-c2ncc(-c3ccccc3)[nH]2)cc1OC`, the growth is 117%.

Consider `CC(C)(C)OC(=O)N1C/C(=C\c2ccoc2)C(=O)/C(=C/c2ccoc2)C1`, for which the growth is 21.7%.

In the case of `Cc1ccc2nc3c(cc2c1)CSc1nnc(-c2ccc[nH]c2=S)n1N3`, the growth was 92.5%.

Take `COc1ccc(Nn2c(SCC(=O)Nc3nc(-c4ccc(Cl)cc4)cs3)nc(C)c2C)cc1`: the growth is 27.8%.

As for `C=C(C)[C@@H]1CC[C@]2(C(=O)NCCCN(CCC#N)CCC#N)CC[C@]3(C)[C@H](CC[C@@H]4[C@@]5(C)CCC(=O)C(C)(C)[C@@H]5CC[C@]43C)[C@@H]12`, the growth is 97.3%.

Consider `Cc1ccc(C2CC(c3cccc(Nc4ccncc4)c3)=NN2c2ccc(Cl)cc2)cc1` (configuration not stated), for which the growth was -80.1% (active).

On to `COc1cc(NCCCN(CC(C)C)C2CCCC2)c2ncccc2c1`, for which the growth was 37.8%.

In the case of `COc1ccc(Cn2nc3c(c2-c2cc(OC)c(OC)c(OC)c2)-c2oncc2CC3)cc1`, the growth is 81.4%.

With `O=S(=O)(c1ccc(N/N=C\c2ccccc2)cc1)c1ccc(N/N=C/c2ccccc2)cc1`, the growth is 52.6%.

For `CC1(C)[C@H](O)CC[C@]2(C)[C@@H]1CC[C@@]13C[C@@H](CC[C@H]12)[C@@](O)(CO)C3`, the growth is -70.1% (active).

`COc1ccccc1OCC(=O)N1CCCCCC1`: the growth was 123%.

With `Cc1c2c(cc[n+]1Cc1ccccc1)c1ccc(OCc3ccccc3)cc1n2Cc1ccccc1`, the growth is -95.6% (active).

Turning to `CCn1cc(C2NC(=O)c3ccccc3N2)c2cccc(C)c21` (configuration not stated), the growth was 7.91% (active).

Turning to `O=C(Cc1ccc(/C=C/C(=O)c2ncc[nH]2)cc1)Nc1ccc(C(F)(F)F)cc1`, the growth is -58.7% (active).

`COc1cccc(C(Cc2ccccc2)Nc2ccccc2)c1OC` (configuration not stated): the growth is 77%.

Take `CCCCCCC/C=C/[C@H]1O[C@]2(O)C(=O)C=C3C[C@@H](O[C@@H]4O[C@H](CO)[C@@H](O)C(O)[C@@H]4O)C[C@@H]3[C@H]2C=C1C` (some centres not stated): the growth is -45.9% (active).

As to `CCOC(=O)N1CCc2c(sc3nc4nc[nH]n4c(=O)c23)C1`, the growth is 95.7%.

On to `Cc1nccc2c3ccc(OCc4cn(-c5ccc(Cl)cc5)nn4)cc3n(CCCc3ccccc3)c12`, for which the growth is 31.7%.

With `O=C1Nc2c(ccc(Cl)c2Cl)/C1=C/c1ccc(O)cc1`, the growth is 72.6%.

As to `C[C@@H]1CN(Cc2ccc(/C=C/c3n[nH]c4ccc5nc(-c6cn[nH]c6C(F)(F)F)c6c(c5c34)CCCC6)cc2)C[C@H](C)O1`, the growth is 4.51% (active).

Take `COc1ccc(C(=O)c2cc3c(N)c(C(=O)Nc4cccc(OC)c4)sc3nc2C)cc1`: the growth was 11.1%.

With `COc1ccc(/C(=C\c2ccccc2)C(=O)O)cc1OC`, the growth is 102%.

With `C[C@]12CCc3nc(Nc4cccc(O)c4)sc3C1=CC[C@@H]1[C@@H]2CC[C@]2(C)/C(=N\NC(N)=S)CC[C@@H]12`, the growth was -61.8% (active).

As to `COc1ccc(-c2c(-c3ccccc3)noc2N)cc1OC`, the growth was 100%.

As to `COc1cc(-c2nc3occn3c2-c2ccnc(NCCNS(=O)(=O)c3ccc(Cl)cc3)n2)ccc1F`, the growth was 63.6%.

For the compound `COc1cc(CCNc2nc3cc(N)cc(N)c3nc2-c2ccccc2)cc(OC)c1`, the growth is -35.9% (active).

Regarding `CCC(=O)c1ccc(O)c(OC)c1`, the growth was 91.2%.

As to `N#Cc1ccc(-c2ccc3c(c2)NC(=O)/C3=C\c2ccc[nH]2)cc1`, the growth was 104%.

Turning to `C=C(C)[C@@H]1CC[C@]2(CO)CC[C@]3(C)[C@H](CC[C@@H]4[C@@]5(C)CCCNC(C)(C)[C@@H]5CC[C@]43C)[C@@H]12`, the growth was -78.9% (active).

As to `CC(=O)c1c(C)[nH]c(-c2nc3ccc(N4CCN(C)CC4)cc3[nH]2)c1-c1ccccc1`, the growth is 59.6%.

As for `CC[C@H](C)[C@@H]1NC(=O)[C@H](Cc2ccc(O)cc2)N(C)C(=O)[C@H](Cc2ccccc2)NC(=O)CN(C)C(=O)[C@@H]2CCCN2C(=O)[C@@H](Cc2ccccc2)N(C)C(=O)[C@H](CC(C)C)NC1=O`, the growth is 1.24% (active).

As for `NC(=O)c1cccc(-c2cc(C(N)=O)ccc2Cl)c1`, the growth is 25.4%.

In the case of `N#C/C(=C\c1ccc(Br)cc1)n1nnc2cccc(F)c21`, the growth was 2.67% (active).

With `CN1CCN(C(=O)OCc2nc3c(N4CCOCC4)nc(-c4ccccc4)nc3n2C)CC1`, the growth was -71.6% (active).

The values are drawn from PubChem BioAssay (NCI).
